High-throughput results from PubChem.
PLK1 PBD block = PLK1 (human) polo-box domain binding inhibition. P53350. Plk1 PBD binding of FITC phosphopeptide, fluorescence polarization. Potency, µM, for the others: max response, negative = inhibition, most hits filed as inhibitors. 360,000 compounds, 2.8% hits. AID 720504; further: series mostly up to about 57 µM; on the % scale 0 is the no-effect control and ±100 the full control effect; nearly all actives have a fitted effect of over 65% in size
L3MBTL1 block = inhibitors of human L3MBTL1 | AID 485360 | AlphaScreen L3MBTL1–H3K9me1 peptide binding | 230,000 compounds, 0.66% hits | Potency, µM (doses to about 57.1 µM), without a hit: at the top dose activity, negative = inhibition, most hits filed as inhibitors; further: on the % scale 0 is the no-effect control and ±100 the full control effect; nearly all actives have a fitted effect of over 60% in size
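First, the protein-peptide complex forms for 30 min at room temperature (L3MBTL1 50 nM, biotinylated H3K9me1 peptide 75 nM). Next, compounds are pin-transferred and incubated 30 min. Finally, AlphaScreen beads are added and read after 30 min.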
VDR inhibitor = inhibitors of human vitamin D receptor; VDR-SRC2-3 peptide fluorescence polarization, 2 h; Potency, µM, for the others: max response, negative = inhibition, hits mostly inhibitors; 400,000 compounds, 0.93% hits; further: on the % scale 0 is the no-effect control and ±100 the full control effect
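VDR–SRC2-3 interaction, FP format. Cmpds 23 nl via pintool, brief spin, 2 h ambient incubation.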
HP1b chromo inh = blocks HP1-beta chromodomain binding to methylated histone tails | AlphaScreen HP1-beta / biotin-H3K9me3 peptide binding | Potency, µM (top dose mostly 114 µM), for the others: at the highest dose activity change, negative = inhibition, usual class: inhibitors | 390,000 compounds, 0.56% hits | AID 540317; further: nearly all actives have a fitted effect of over 70% in size
Target sequence (P83916 whole entry, looked up): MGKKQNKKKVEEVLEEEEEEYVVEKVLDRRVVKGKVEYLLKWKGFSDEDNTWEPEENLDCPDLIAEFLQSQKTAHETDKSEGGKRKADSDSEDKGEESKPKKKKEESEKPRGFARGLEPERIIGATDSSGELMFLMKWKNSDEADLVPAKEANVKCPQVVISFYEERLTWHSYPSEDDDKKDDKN
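Compound inhibition of the preformed complex between 50 nM HP1-beta and 50 nM biotinylated H3K9me3 peptide was read by AlphaScreen. Buffer was PBS pH 7.4 with 0.01% Tween-20. Incubations ran 30 min at room temperature, with 10 ug/mL donor/acceptor beads.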
JMJD2A Tudor = inhibitors of human JMJD2A Tudor domain; O75164; AlphaScreen JMJD2A-Tudor / H3K4me3 peptide binding; Potency, µM (highest dose often 114 µM), for the others: at the top dose activity change, negative = inhibition, actives largely listed as inhibitors; 390,000 compounds, 4.4% hits; AID 504339; further: on the % scale 0 is the no-effect control and ±100 the full control effect; nearly all actives have a fitted effect of over 50% in size
BAZ2B block = inhibitors of human BAZ2B bromodomain | Q9UIF8 | AlphaScreen BAZ2B-H3K14Ac peptide displacement | Potency, µM (top dose mostly 114 µM), for the others: at the top dose activity change, negative = inhibition, usual class: inhibitors | 360,000 compounds, 4.4% hits | AID 504333; further: on the % scale 0 is the no-effect control and ±100 the full control effect; nearly all actives have a fitted effect of over 60% in size
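In this displacement format the biotinylated H3(5-23) peptide acetylated at Lys14 serves as ligand at 50 nM, with BAZ2B at 50 nM in PBS pH 7.4 containing 0.01% Tween-20. Donor and acceptor beads are 10 ug/mL final.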
* marks the source's active call; other numbers are inactive results; ? = inconclusive; . = no result shown; [ ] = another dose, or the depositor's remark. The list is not random: actives were taken first. Their share in the collection is about 6.9%. The call rests on the fitted dose curve; in most records, active means well fitted curve in the direction sought with a large enough effect; inconclusive means small, poorly fitted or top-dose-only effect, or another doubt; inactive means no such curve, though single readings can be large; an effect the other way counts as inactive or inconclusive. Potency means the concentration at half of the fitted maximal effect.

SMILES	PLK1 PBD block	L3MBTL1 block	VDR inhibitor	HP1b chromo inh	JMJD2A Tudor	BAZ2B block
COc1ccc(CN2CCOCC2)cc1	-5%	.	5%	27%	-13%	?
CCCOC(=O)c1c(-c2ccc(C)cc2C)csc1NC(=O)C1C2CCC(O2)C1C(=O)O (stereo not drawn)	12µM*	3%	?	?	71µM*	-6%
COc1ccc(NC(=O)c2cc(-c3ccccc3)nc3c2cnn3C(C)C)cc1	-1%	6%	-37%	?	79µM*	-3%
CN(Cc1ccc(F)cc1)S(=O)(=O)c1nnc(NC(=O)c2ccc(F)cc2)s1	.	.	1%	37%	-7%	-15%
C/C(=N\NC(=O)c1cccnc1)c1ccc(OC2OCCOC2Oc2ccc(/C(C)=N/NC(=O)c3cccnc3)cc2)cc1 (stereo not drawn)	30µM*	-3%	40µM*	?	14µM*	-18%
S=c1[nH]c2cc3c(cc2[nH]1)OCCO3	-20%	0%	1%	3%	-32%	-13%
Cc1ccc(N2NC(=O)/C(=C/c3ccc(-c4ccc(Cl)c(C(=O)O)c4)o3)C2=O)cc1C	?	-25%	5%	-3%	-24%	?
O=C(c1ccccc1Cl)N1CCN(c2ncccn2)CC1	2%	.	0%	19%	7%	.
CC1CCN(c2oc(-c3ccc(COc4ccccc4)o3)nc2C#N)CC1	.	.	13%	-15%	?	?
COc1cc2[nH]c3c(N4CCN(c5ccc(Cl)cc5)CC4)ncnc3c2cc1OC	1%	-10%	8%	28%	-11%	?
CCC(C(=O)NCc1ccco1)n1nc(-c2ccc(OC)cc2)ccc1=O (stereo not drawn)	-11%	-27%	-3%	-32%	?	50µM*
Cc1ccc2c(CC(=O)NCCc3ccc(S(N)(=O)=O)cc3)coc2c1	1%	.	-14%	16%	45µM*	-12%
CC1CCc2c(sc3ncnc(SCC(=O)c4ccccc4)c23)C1 (stereo not drawn)	13µM*	-11%	1%	8%	0%[11.4 µM]	4%
COc1cccc(OC)c1OCCCN1CCC(Cc2ccccc2)CC1	-11%	.	5%	?	20µM*	-35%
COc1ccc(C(=O)Nc2ccc(OCc3cc(=O)n4ccccc4n3)cc2)cc1	.	.	7%	-2%[57 µM]	-12%	2%
Cc1ccc(-c2cnc(NCc3cc4c(cc3[N+](=O)[O-])OCO4)n2C)cc1C	0%	-8%	-16%	?	32µM*	-14%
COc1ccc(CCNC(=O)c2nc(-c3ccc(Cl)cc3)n3c2CCCCC3)c(OC)c1	.	.	13%	-23%	18µM*	18µM*
COc1ccc(N(CC(=O)Nc2cccc(C(C)=O)c2)S(=O)(=O)c2ccccc2)c(OC)c1	.	.	5%	23%	-12%	?
O=C1CC(c2nnc(Cc3ccc(F)cc3)o2)CN1c1ccccc1 (stereo not drawn)	.	.	-9%	6%	-3%	-11%
COc1ccc(NC(=S)NC(=NS(=O)(=O)c2ccc(Cl)cc2)c2ccccc2)cc1	12µM*	-9%	-19%	?	-33%	.
O=C(O)CSc1ncnc2c1sc1nc(-c3ccccc3)c3c(c12)CCC3	30µM*	.	-11%	-34%[57 µM]	50µM*	50µM*
c1cc(-c2nsc(-c3ccncc3)n2)ccn1	19µM*	.	?	-32%	-15%	-10%
Cc1cc(Cl)c(OCCOCCN2CCCC(C)C2)c(Br)c1 (stereo not drawn)	9%	-1%	-7%	6%	?	56µM*
O=C(NC(=S)N1CCCc2ccccc21)c1ccccc1	-17%	-6%	-10%	-11%	?	?
COc1cc(C(=O)Oc2c(OC)cc(C(=S)N3CCOCC3)cc2OC)cc(OC)c1OC	-1%	-4%	-1%	21%	-28%	-33%
COc1cc(NS(=O)(=O)c2ccc(Nc3nc(-c4ccccc4)cs3)cc2)nc(OC)n1	27µM*	-12%	-16%	-22%	?	50µM*
Nc1nnc(SC2CCCC2)s1	27µM*	7%	?	?	?	7%
CCN(CC)S(=O)(=O)c1ccc(OCC(=O)NC(=O)Cc2ccccc2)c([N+](=O)[O-])c1	-10%	-20%	-5%	-26%[57 µM]	?	-38%
